Source: PubChem BioAssay (NCI)
About 83,000 compounds went through this panel and 20% of them were active in at least one assay; those are over-represented in the sample as a whole.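 Activity criterion: percent growth below 10, measured after cells in 96-well plates were exposed to a single compound concentration for 48 hours.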 A number with no mark means an inactive call. Calls of active or inactive are those of the source.

Key:
Test in all cases: NCI-60 one-dose screen, 48 h (100 = growth as untreated, 0 = no growth, -100 = all killed)
NCI-H23 lung = conditions: 10 µM unless noted
NCI-H226 lung = conditions: 10 µM unless noted
NCI-H322M lung = conditions: 10 µM unless noted
HOP-62 NSCLC = conditions: 10 µM unless noted
NCI-H460 lung = conditions: 10 µM unless noted
HOP-92 NSCLC = conditions: 10 µM unless noted
NCI-H522 lung = conditions: 10 µM unless noted
A549/ATCC NSCLC = conditions: 10 µM unless noted
786-0 renal = conditions: 10 µM unless noted
COLO 205 colon = conditions: 10 µM unless noted
DU-145 prostate = conditions: 10 µM unless noted
K-562 leukemia = conditions: 10 µM unless noted
MALME-3M melanoma = conditions: 10 µM unless noted
MDA-MB-231 breast = conditions: 10 µM unless noted
RXF 393 renal = conditions: 10 µM unless noted
SF-268 CNS = conditions: 10 µM unless noted
SF-295 CNS = conditions: 10 µM unless noted
SF-539 CNS = conditions: 10 µM unless noted
UACC-257 melanoma = conditions: 10 µM
M14 melanoma = conditions: 10 µM unless noted

| Structure (SMILES) | growth (NCI-H23 lung) | growth (NCI-H226 lung) | growth (NCI-H322M lung) | growth (HOP-62 NSCLC) | growth (NCI-H460 lung) | growth (HOP-92 NSCLC) | growth (NCI-H522 lung) | growth (A549/ATCC NSCLC) | growth (786-0 renal) | growth (COLO 205 colon) | growth (DU-145 prostate) | growth (K-562 leukemia) | growth (MALME-3M melanoma) | growth (MDA-MB-231 breast) | growth (RXF 393 renal) | growth (SF-268 CNS) | growth (SF-295 CNS) | growth (SF-539 CNS) | growth (UACC-257 melanoma) | growth (M14 melanoma) |
| --- | --- | --- | --- | --- | --- | --- | --- | --- | --- | --- | --- | --- | --- | --- | --- | --- | --- | --- | --- | --- |
| COC1=CC(c2ccc[nH]2)=N/C1=C\c1[nH]c(C)c(C(=O)CCCCC(=O)NCc2ccccc2)c1C | 31.6% | 28.6% | 77% | 57.1% | 1.07% (active) | -55.5% (active) | -33.5% (active) | 1.81% (active) | 18.9% | 55.2% | 17% | 74.5% | 76.7% | -30.5% (active) | -72.3% (active) | 54.9% | 51.2% | 56.6% | 86.9% | 36.2% |
| CCNCc1ccncc1 | 105% | 103% | 104% | 104% | 102% | 107% | 91% | 99.4% | 97.7% | 106% | 108% | 94.5% | 101% | 114% | 112% | 106% | 102% | 103% | 96.3% | 94.5% |
| C=CCOc1cccc(/C=C/C(=O)c2sc(Nc3cccnc3)nc2C)c1 | 94.1% | 86.1% | 77.6% | 68.2% | 81.2% | 74.7% | 65.9% | 70.9% | 51.7% | 91.3% | 38.4% | 28.9% | 94.6% | 95.4% | 83.5% | 81.7% | 88.5% | 76.7% | 97.2% | 71.2% |
| CN(C)c1ccc(-c2ccc(-c3ccc(C(=N)N)cn3)o2)cc1 | 20.9% | 21.3% | -0.109% (active) | -69.8% (active) | -86.8% (active) | -61.2% (active) | -72.9% (active) | -48.7% (active) | -66.6% (active) | -93.7% (active) | -65.2% (active) | -46.7% (active) | -75.5% (active) | -84.4% (active) | -81% (active) | -49.2% (active) | -69.7% (active) | -87.4% (active) | -83.8% (active) | -74.4% (active) |
| C[C@]12CC[C@@H]3c4cc(O)c(O)cc4CC[C@H]3[C@@H]1CC[C@@H]2O | 64.5% | 97.8% | 60.6% | 44.4% | 29.5% | 18.1% | -8.58% (active) | 43.3% | 43% | 115% | 39.1% | 7.32% (active) | 16.8% | 48.1% | 28.7% | 46.7% | 35% | -1.85% (active) | 31.2% | 23.4% |
| O=C(Nc1ccc(Cl)cc1)c1cc(-c2ccc(F)cc2)c2sc(=O)[nH]c2n1 | 5.26% (active) | 11.6% | 13.2% | 6.64% (active) | 1.4% (active) | -24.2% (active) | 3.59% (active) | 12.2% | 14.5% | 8.8% (active) | 24.2% | 10.6% | 4.01% (active) | 5.74% (active) | 5.27% (active) | 23.6% | 9.57% (active) | -4.01% (active) | -8.82% (active) | 13.9% |
| COc1c(NC[C@H]2OC(O)[C@H](O)[C@@H](O)[C@@H]2O)c(=O)c1=O (stereo not given in full) | 97% | 98.3% | 98% | 102% | 104% | 95.6% | 114% | 94.2% | 102% | 112% | 115% | 96.4% | 92.9% | 106% | 96.6% | 102% | 107% | 94.1% | 102% | 108% |
| CCn1cc(C(=O)O)c(=O)c2cc(F)c(N3CCN(S(=O)(=O)c4cccc5ccccc45)CC3)cc21 | 0.0593% (active) | 21.9% | -14.5% (active) | 15.1% | 8.04% (active) | -8.49% (active) | -33.9% (active) | 3.78% (active) | 24.3% | -87.6% (active) | 18.9% | 15.4% | -16% (active) | 23.9% | 29% | 16.4% | 7.68% (active) | 17.4% | 14% | 17.9% |
| N#CC1=C(N)OC2=C(C(=O)CCC2)C1c1ccco1 (stereo not given) | 97.1% | 103% | 99.1% | 91.3% | 110% | 106% | 92.7% | 101% | 101% | 110% | 108% | 98.6% | 113% | 113% | 114% | 114% | 108% | 97.5% | 102% | 104% |
| COc1cc(OC)c(C(=O)/C=C/c2cccc(C(F)(F)F)c2)c(OC)c1 | 5.06% (active) | 25.1% | 13.2% | 18.7% | -1.87% (active) | 2.76% (active) | -31.8% (active) | 6.1% (active) | 13.4% | 12.9% | 11.6% | 11.8% | 51.4% | 20.7% | -12.9% (active) | 14.7% | 17.4% | -0.21% (active) | 31.3% | 9.53% (active) |
| CN(C)c1ncc(-c2ccc(C(F)(F)F)cc2)c(NC2CCCCCC2)n1 | 58.5% | 61.9% | 95.4% | 88.2% | 55.4% | -1.97% (active) | 43.6% | 57.5% | 67.2% | 50% | 84.9% | 28.2% | 5.4% (active) | 83.4% | 78.8% | 80.8% | 32.7% | 97.3% | 38.1% | 44.5% |
| NS(=O)(=O)c1ccc(CN2C(=O)c3cccc4cccc(c34)C2=O)cc1 | 107% | 86.1% | 93% | 81.8% | 110% | 82.7% | 89.9% | 92.1% | 99.2% | 99.4% | 105% | 96% | 112% | 94.3% | 97.6% | 92.4% | 110% | 88.8% | 103% | 105% |
| CCn1cc(C(=O)O)c(=O)c2cc(F)c(N3CCN(S(=O)(=O)c4ccc(Cl)cc4Cl)CC3)cc21 | -3.58% (active) | 13.1% | -5.57% (active) | 19.5% | 10.9% | -9.06% (active) | -75.8% (active) | 2.05% (active) | 18.7% | -59.8% (active) | 11.6% | 10.9% | -19.8% (active) | 25.5% | 27.9% | 24.6% | -32% (active) | 8.88% (active) | -15.2% (active) | 15.9% |
| O=C(CCCn1c(=O)c2sc3ccccc3c2n2nnc(-c3ccccc3)c12)NCCc1cnc[nH]1 | -20.4% (active) | 105% | -13.7% (active) | -59.8% (active) | -44.1% (active) | -54.5% (active) | -71.9% (active) | -45.7% (active) | -77.7% (active) | -36.8% (active) | -68.8% (active) | 82.6% | -72.2% (active) | -70.8% (active) | -46.2% (active) | -1.01% (active) | 8.37% (active) | -82.8% (active) | -44.4% (active) | -78.6% (active) |
| CCOC(=O)CC(C#N)(CC(=O)OCC)C(=O)OCC | 106% | 94.5% | 112% | 117% | 115% | 68% | 114% | 84.6% | 104% | 116% | 113% | 111% | 127% | 101% | 99.6% | 111% | 101% | 107% | 73.9% | 102% |
